Laboratory results published in PubChem BioAssay AID463173 (ICCB-Longwood Screening Facility, Harvard Medical School, 2010).
Hit rate of the full screen: of about 52,000 compounds, about 4,300 (8.3%) were called active. The list comes from a sample in which actives are over-represented; it also holds similar structures and randomly drawn compounds. A number with no mark means an inactive call. Cut-off read from the data, not from the text of the source: active = survival mostly below about 52% (no sharp cut-off); inactive = mostly above about 56%.

What follows are compounds tested on DeltatarO mutant (assay: growth inhibition of S. aureus wild type versus tarO mutant, primary screen, teichoic acid synthesis inhibitors, RN4220, OD600 (AID 463173)). Settings: OD600, 18 h, active compounds read low, screened at 18.75 µg/mL (by protocol).

In order of rising survival:
1. COC(=O)C1=C(c2ccccc2)c2ccccc2S(=O)(=O)N1CC(=O)Nc1ccc(F)c(F)c1  40%
2. CCOc1ccccc1OCCCn1c(-c2ccc(Cl)cc2)nc2ccccc2c1=O  42%
3. COc1ccc(NC(=O)Cc2csc(C)n2)cc1  47%
4. Cc1nc(CC(=O)Nc2ccc(C(N)=O)cc2)cs1  49%
5. COc1cc(NC(=O)CSc2ncc3c(n2)-c2ccc(Cl)cc2N(Cc2ccccc2)S3(=O)=O)cc(OC)c1  55%
6. CCOc1ccc(-c2nnc(Nc3ccc(S(N)(=O)=O)cc3)c3ccccc23)cc1  56%
7. O=c1c2ccccc2nc(-c2ccc(Cl)cc2)n1CCCOc1ccccc1F  57%
8. CCc1cccc(NC(=O)CSc2ncc3c(n2)-c2cc(Cl)ccc2N(C)S3(=O)=O)c1  57%
9. Cc1ccc(OCCCn2c(-c3ccc(Cl)cc3)nc3ccccc3c2=O)cc1C  58%
10. COc1ccccc1OCCCCn1c(-c2ccc(Cl)cc2)nc2ccccc2c1=O  59%
11. COc1ccc(-c2cn3c(n2)sc2cc(C(=O)Nc4ccc(F)cc4Cl)ccc23)cc1  61%
12. Cc1ccc(OC(=O)c2ccco2)cc1C  61%
13. COc1cccc(OCCCn2c(-c3ccc(Cl)cc3)nc3ccccc3c2=O)c1  61%
14. CC(C)(C)OC(=O)N1CCC(c2c(C(=O)Nc3cccc(C(F)(F)F)c3)cnn2-c2ccc(F)cc2F)CC1  61%
15. COc1cccc(OCCCCn2c(-c3ccc(Cl)cc3)nc3ccccc3c2=O)c1  62%
16. COc1ccc(OC)c(NC2=C(c3ccccc3)C(=O)c3ccccc32)c1  62%
17. O=C1C(c2ccc(C(F)(F)F)cc2)=C(Nc2ccc(Cl)cc2)c2ccccc21  63%
18. O=C(NCc1ccc(F)cc1)c1cc2n(n1)CCCN(Cc1ccc(F)cc1)C2=O  64%
19. Cn1c(C(=O)NCc2ccccc2Cl)cc2sc(Cl)cc21  64%
20. CCCCNC(=O)CCC1N=C2c3ccccc3N=C(SCC(=O)NCCc3ccc(OC)c(OC)c3)N2C1=O (stereo not drawn)  64%
21. COc1ccc(-c2cc(-c3ccc(F)cc3)nc3c2COc2ccc(F)cc2-3)cc1  65%
22. CCc1ccccc1NC(=O)Cn1c(=O)n(C(C)C)c(=O)c2oc3ccccc3c21  66%
23. Cc1ccc(NS(=O)(=O)c2ccc3c(c2)n(C)c(=O)n3C)cc1C  67%
24. Cc1cccc(C(=O)Nc2nc3c(s2)CCCC3)c1  67%
25. Cc1ccc(OCCCCn2c(-c3ccc(Cl)cc3)nc3ccccc3c2=O)cc1  68%
26. O=C(c1cc2ccc3cccnc3c2[nH]1)N1CCCCC1  69%
27. O=C(NC1CCCCC1)N1CCN(Cc2ccccc2)CC1  69%
28. Cc1ccc(NC2=C(c3ccc(C(F)(F)F)cc3)C(=O)c3ccccc32)cc1C  69%
29. Cc1ccc(-n2c(SCC(N)=O)nc3c(oc4ccccc43)c2=O)cc1  69%
30. Cc1ccc(NC(=O)CSc2ncc3c(n2)-c2ccc(Cl)cc2N(C)S3(=O)=O)cc1F  69%
31. Cc1ccccc1OCCCCn1c(-c2ccc(Cl)cc2)nc2ccccc2c1=O  71%
32. COc1ccc(C2=C(Nc3ccc(C)cc3C)c3ccccc3C2=O)cc1  71%
33. CCC(=O)N1CCc2cc(Br)cc(S(=O)(=O)N3CCN(c4ccccc4)CC3)c21  73%
34. CCC(=O)N1CCc2cc(S(=O)(=O)NC(CC(C)C)C(=O)NCc3cccc(OC)c3)ccc21 (stereo not drawn)  73%
35. COc1cc(/C=C/c2nc(C#N)c(N3CCN(C)CC3)o2)cc(OC)c1OC  73%
36. Cc1cccc(NC(=O)Cc2csc(COc3cccc(C)c3)n2)c1  74%
37. CCOc1ccc(CNC(=O)C2CCCN(S(=O)(=O)c3ccc4c(c3)CCCC(=O)N4)C2)cc1 (stereo not drawn)  75%
38. Cc1ccc(NS(=O)(=O)c2ccc(NC(=O)N3CCCC3)cc2)cc1C  75%
39. CCOc1ccc(NC(=O)CSc2ncc3c(n2)-c2ccccc2N(C)S3(=O)=O)cc1  75%
40. COc1ccc(/C=C/c2nc(C#N)c(N3CCCCC3)o2)cc1OC  76%
41. COc1cc(C(CC(=O)Nc2cc(C)ccn2)N2Cc3ccccc3C2=O)cc(OC)c1OC (stereo not drawn)  76%
42. Cc1ccccc1Nc1sc(C(=O)c2ccc3c(c2)OCO3)c(N)c1S(=O)(=O)c1ccccc1  78%
43. COc1ccc(/C=C/c2nc(C#N)c(N3CCC(C)CC3)o2)cc1OC  81%
44. Cc1ccc(Cl)cc1N1CCN(C(=O)c2cc(S(=O)(=O)N3CCCCC3)cn2C)CC1  83%
45. Cc1ccccc1Cn1c(=O)n(CCCCC(=O)NCCc2ccccc2)c(=O)c2ccccc21  83%
46. COc1cc(Cl)c(C)cc1NC(=O)Cn1ncc2c3ccccc3n(Cc3ccccc3)c2c1=O  83%
47. CCOc1ccc(NC(=O)CC2C(=O)N(c3cccc(C)c3)C(=O)N2Cc2ccco2)cc1 (stereo not drawn)  83%
48. Cc1cccc(OCc2nc(CC(=O)Nc3ccc(C)c(C)c3)cs2)c1  85%
49. COCCNC(=O)C1CCN(S(=O)(=O)c2ccc3c(c2)CCCN3C(C)=O)CC1  85%
50. COc1cc(/C=C/c2nc(C#N)c(N3CCCCCC3)o2)cc(OC)c1OC  85%
51. COc1ccc(-c2cc3c(=O)n(CC(=O)Nc4ccccc4C(F)(F)F)ccn3n2)cc1OC  86%
52. COc1cc(NS(=O)(=O)c2ccc(NC(=O)c3ccc(C(C)=O)cc3)cc2)nc(OC)n1  87%
53. Cc1ccc(C(=O)Nc2ccc3oc(-c4cccnc4)nc3c2)c(Cl)c1  88%
54. Cc1cc(S(=O)(=O)N2CCN(Cc3noc(CCC(=O)N4CCCCC4)n3)CC2)ccc1F  89%
55. Cc1cc(C)cc(NC(=O)Cc2csc(COc3cccc(C)c3)n2)c1  90%
56. N#CC(C#N)=Cc1ccc(-c2ccc3c(c2)COC3=O)o1  90%
57. C1CCC(N2CCC(N3CCCCC3)CC2)CC1  91%
58. CCC(=O)N1CCc2cc(S(=O)(=O)NC(C(=O)NCc3ccc(OC)cc3)C(C)C)ccc21 (stereo not drawn)  92%
59. COc1ccc(C2=C(Nc3ccc(C)c(C)c3)c3ccccc3C2=O)cc1  93%
60. CCOC(=O)CNC(=O)Nc1cc(C(=O)NCc2ccc(C(C)C)cc2)ccc1N1CCCC1  93%
61. O=C(NC1CCCCC1)N1CCN(c2ccccn2)CC1  94%
62. CCOC(=O)c1c(NC(=O)Cc2coc3cc(C)ccc23)sc2c1CCCC2  95%
63. O=C(NC1CCS(=O)(=O)C1)Sc1ccccc1 (stereo not drawn)  96%
64. Cc1cc(=O)n(Cc2ccc(F)cc2Cl)c2c1c(C)nn2-c1ccccc1  96%
65. O=C(OCc1ccccc1)c1ccc(-c2nnn(Cc3ccccc3F)n2)cc1  98%
66. C(=N\N1CCN(c2ccccn2)CC1)/c1ccco1  100%
67. CSc1ccc(CNC(=O)CCn2ccc3cc(S(=O)(=O)N4CCCC4)ccc32)cc1  100%
68. COc1ccc(NC(=O)C2=C(C)Nc3ncnn3C2c2ccc(O)cc2)cc1 (stereo not drawn)  101%
69. CC1CCN(C(=O)C(C)Sc2nnc3c(n2)[nH]c2ccccc23)CC1 (stereo not drawn)  102%
70. CCCOC(=O)c1ccc(NC(=O)Cc2csc(C)n2)cc1  105%
71. O=C(Nc1onc2c1CCCC2)c1ccccc1  105%
72. CCOc1ccc(-c2ncccc2O)cc1  105%
73. N#Cc1ccc(-c2cccnc2)n(CC(=O)N2CCOCC2)c1=O  106%
74. CCc1ccc2nc(SCC(=O)N3CC(=O)Nc4ccccc43)c(C#N)cc2c1  107%
75. Cc1ccc(CNC(=O)C(C)n2nc(C)n3c(cc4sccc43)c2=O)cc1 (stereo not drawn)  111%
76. COc1ccc(NC2=C(c3ccccc3)C(=O)c3ccccc32)cc1Cl  116%
77. CN1c2ccc(Cl)cc2-c2nc(SCC(=O)NCc3ccc(F)cc3)ncc2S1(=O)=O  117%
78. Cc1cccc(Cn2ccn(Cc3ccc(Cl)cc3)c(=O)c2=O)c1  121%

For `Cc1nc(CC(=O)Nc2ccc(C)c(C)c2)cs1`, the survival was 40% (active).
For `Cc1nc(CC(=O)Nc2ccc(N(C)C)cc2)cs1`, the survival was 45% (active).
With `Cc1cc(C)cc(NC(=O)Cc2csc(C)n2)c1` the survival was 39% (active).
For `c1ccc(N2CCN(N=C3c4ccccc4-c4ccccc43)CC2)nc1`, the survival was 18% (active).
For `C=Cn1c(C)c(C(C#N)=C(C#N)C#N)c2c1CCCC2`, the survival was 2% (active).
`O=C(Nc1cc2c(s1)CCCC2)c1ccccc1` was tested, and the survival was 46% (active).
With `COc1ccc(OCCCCn2c(-c3ccc(Cl)cc3)nc3ccccc3c2=O)cc1` the survival was 34% (active).
With `O=c1c2ccccc2nc(-c2ccc(Cl)cc2)n1CCCCOc1ccc(F)cc1` the survival was 45% (active).
For `CCc1ccc(OCCCn2c(-c3ccc(Cl)cc3)nc3ccccc3c2=O)cc1`, the survival was 44% (active).
For `COc1ccccc1OCCCn1c(-c2ccc(Cl)cc2)nc2ccccc2c1=O`, the survival was 29% (active).
For `Cc1ccc(OCCn2c(CNc3ccccc3C)nc3ccccc32)cc1`, the survival was 42% (active).
With `Cc1ccccc1NCc1nc2ccccc2n1CCOc1ccccc1` the survival was 0% (active).
With `COc1ccc(/C=C/c2nc(C#N)c(N3CCCCCC3)o2)cc1OC` the survival was 45% (active).
With `COc1ccc(N2CCN(c3oc(/C=C/c4cc(OC)c(OC)c(OC)c4)nc3C#N)CC2)cc1` the survival was 49% (active).
For `Cc1cc(C)cc(NC2=C(c3ccccc3)C(=O)c3ccccc32)c1`, the survival was 39% (active).
In the case of `COc1ccc(C2=C(Nc3ccc(Br)c(C)c3)c3ccccc3C2=O)cc1`, the survival is reported as 0% (active).
`Cc1ccc(NC2=C(c3ccc(C(F)(F)F)cc3)C(=O)c3ccccc32)cc1F` was tested, and the survival was 28% (active).
`CCCCOc1nnc(-c2ccc(OCC)cc2)c2ccccc12` was tested, and the survival was -12% (active).
`CCOc1ccc(NC(=O)CSc2ncc3c(n2)-c2cc(Cl)ccc2N(C)S3(=O)=O)cc1` was tested, and the survival was 0% (active).
`COc1cccc(NC(=O)CSc2ncc3c(n2)-c2ccc(Cl)cc2N(C)S3(=O)=O)c1` was tested, and the survival was 37% (active).
